Compound activity: PubChem BioAssay, National Center for Advancing Translational Sciences (NCATS)
G9a block = inhibitors of human histone lysine methyltransferase G9a; Potency, µM (doses to about 102 µM), inactives show top-dose activity, negative = inhibition, most hits filed as inhibitors; Q96KQ7; G9a H3K9 monomethylation, AlphaScreen, 2 h; actives 8.8% (n = 350,000); further: on the % scale 0 is the no-effect control and ±100 the full control effect; nearly all actives have a fitted effect of over 75% in size
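G9a (20 nM) was preincubated 15 min with compound, then reacted 2 h at room temperature with 500 nM biotin-H3K9 peptide and 20 µM SAM. Monomethyl-H3K9 detected by AlphaScreen using anti-H3K9me1 antibody.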
L3MBTL1 inh = blocks human L3MBTL1; AlphaScreen L3MBTL1–H3K9me1 peptide binding; Potency, µM (series often up to 57.1 µM), for inactives: top-dose activity, negative = inhibition, usual class: inhibitors; actives 0.66% (n = 230,000); further: on the % scale 0 is the no-effect control and ±100 the full control effect; nearly all actives have a fitted effect of over 60% in size
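First, the protein-peptide complex forms for 30 min at room temperature (L3MBTL1 50 nM, biotinylated H3K9me1 peptide 75 nM). Next, compounds are pin-transferred and incubated 30 min. Finally, AlphaScreen beads are added and read after 30 min.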
Sfp inh = Sfp phosphopantetheinyl transferase inhibition; Biochemical Sfp PPTase activity, qHTS; Potency, µM, for inactives: largest response in the series, negative = inhibition, usual class: inhibitors; actives 3.5% (n = 310,000); AID 1490;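 further: the enzyme is Sfp with the accession as filed and its product quenches rhodamine fluorescence; 0% = enzyme reaction without inhibitor and -100% = no enzyme wells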
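After 15 min at room temperature with compound, 15 nM Sfp received 5 uM rhodamine-CoA plus 12.5 uM BHQ-2-ybbR (50 mM Hepes pH 7.6, 10 mM MgCl2). Rate came from the fluorescence difference over 30 min, ex 525/em 598 nm.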
BAZ2B block = inhibitors of human BAZ2B bromodomain. Q9UIF8. AlphaScreen BAZ2B-H3K14Ac peptide displacement. Potency, µM (top dose mostly 114 µM), for inactives: at the top dose activity change, negative = inhibition, usual class: inhibitors. actives 4.4% (n = 360,000). AID 504333; further: on the % scale 0 is the no-effect control and ±100 the full control effect; nearly all actives have a fitted effect of over 60% in size
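Protein-peptide AlphaScreen: BAZ2B 50 nM, b-H3K14Ac 50 nM, 1x PBS pH 7.4 + 0.01% Tween-20. Preincubation 30 min RT; cpd 30 min RT (top 110 uM); beads 20 min RT, light-protected.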
JMJD2A Tudor = blocks the human JMJD2A Tudor domain | O75164 | AlphaScreen JMJD2A-Tudor / H3K4me3 peptide binding | Potency, µM (highest dose often 114 µM), without a hit: top-dose activity change, negative = inhibition, most hits filed as inhibitors | actives 4.4% (n = 390,000); further: on the % scale 0 is the no-effect control and ±100 the full control effect; nearly all actives have a fitted effect of over 50% in size
Target sequence (O75164 whole entry, looked up, the tested form may be a part): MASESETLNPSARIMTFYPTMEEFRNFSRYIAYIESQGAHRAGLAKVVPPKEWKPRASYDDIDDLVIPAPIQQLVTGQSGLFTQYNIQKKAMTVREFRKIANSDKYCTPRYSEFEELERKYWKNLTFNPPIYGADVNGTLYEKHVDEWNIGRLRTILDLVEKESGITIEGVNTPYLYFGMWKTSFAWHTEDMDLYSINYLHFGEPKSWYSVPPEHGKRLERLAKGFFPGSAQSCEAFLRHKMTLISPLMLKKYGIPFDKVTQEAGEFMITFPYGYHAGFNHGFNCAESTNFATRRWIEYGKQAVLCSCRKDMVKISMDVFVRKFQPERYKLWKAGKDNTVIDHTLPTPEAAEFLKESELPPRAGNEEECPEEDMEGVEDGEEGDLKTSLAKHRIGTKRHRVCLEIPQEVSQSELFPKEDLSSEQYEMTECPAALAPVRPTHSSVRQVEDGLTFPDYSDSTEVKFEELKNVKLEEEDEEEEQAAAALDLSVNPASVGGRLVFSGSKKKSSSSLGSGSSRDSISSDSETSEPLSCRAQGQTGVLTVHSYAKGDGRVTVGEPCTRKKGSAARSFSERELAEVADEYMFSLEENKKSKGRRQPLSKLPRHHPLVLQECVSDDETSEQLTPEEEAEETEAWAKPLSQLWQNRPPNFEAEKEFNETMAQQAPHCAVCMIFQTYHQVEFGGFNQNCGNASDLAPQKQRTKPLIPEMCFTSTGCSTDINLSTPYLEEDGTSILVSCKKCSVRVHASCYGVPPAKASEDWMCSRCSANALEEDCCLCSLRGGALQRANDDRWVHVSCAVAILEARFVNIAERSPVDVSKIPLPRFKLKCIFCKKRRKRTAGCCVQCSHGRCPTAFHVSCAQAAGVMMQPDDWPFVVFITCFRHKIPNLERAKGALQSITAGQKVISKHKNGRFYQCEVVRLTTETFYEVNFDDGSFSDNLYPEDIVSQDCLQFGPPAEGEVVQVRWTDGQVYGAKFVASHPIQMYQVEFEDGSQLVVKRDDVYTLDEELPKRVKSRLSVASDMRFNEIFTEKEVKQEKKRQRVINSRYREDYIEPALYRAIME
HP1b binding inh = blocks HP1-beta chromodomain binding to methylated histone tails | AlphaScreen HP1-beta / biotin-H3K9me3 peptide binding | actives 0.56% (n = 390,000) | Potency, µM (series often up to 114 µM), inactives show top-dose activity change, negative = inhibition, usual class: inhibitors; further: nearly all actives have a fitted effect of over 70% in size
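HP1-beta protein (50 nM final) preincubated 30 min at room temperature with biotinylated H3(1-18)K9me3 peptide (50 nM) in PBS pH 7.4, 0.01% Tween-20, then compound added for 30 min. AlphaScreen streptavidin donor/nickel chelate acceptor beads (10 ug/mL final), 30 min dark, luminescence read.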
Active calls of the source: *; ? = inconclusive; . = no result shown; ! = not confirmed by another sample; [ ] = another dose, or the depositor's remark. Most compounds without a hit are left out; they make up all but 12% or so of the library. The call rests on the fitted dose curve; in most records, active means well fitted curve in the direction sought with a large enough effect; inconclusive means small, poorly fitted or top-dose-only effect, or another doubt; inactive means no such curve, though single readings can be large; an effect the other way counts as inactive or inconclusive. Potency means the concentration at half of the fitted maximal effect.

SMILES	G9a block	L3MBTL1 inh	Sfp inh	BAZ2B block	JMJD2A Tudor	HP1b binding inh
Cn1c(=O)c(=O)n(C)c2cc(N3CCCC3)c(NC(=O)c3ccc(C(C)(C)C)cc3)cc21	11.2µM*	.	.	?	-30.5%	1.7%
COc1ccc(NC(=O)c2noc3c2CCC3)cc1	?	.	8.4%	44.7µM*	56.2µM*	?
CC(Oc1ccc(Br)cc1)C(=O)Nc1ccc(S(=O)(=O)NC2=NCCCCC2)cc1 (centres undefined)	.	.	.	.	-14.3%	34.6%
COCCCN(C(=S)Nc1ccc(C)cc1Cl)C(C)c1ccncc1 (centres undefined)	21.6%[59 µM]	-7.9%	-10.2%	-12.3%	-28.1%	6.4%
O=C(N=Nc1c(O)[nH]c2ccccc12)c1cccc(S(=O)(=O)Nc2ccccc2Cl)c1	9.1%[59 µM]	-19.8%	?	?	28.2µM*	-8.8%
CC(=O)N1CCC(=NNS(=O)(=O)c2ccc(C)c([N+](=O)[O-])c2)CC1	11.2µM*	.	1.0%	7.2%	-13.1%	30.8%
Cc1cccc(-c2ncc(CN3CCN(CC(C)C)C(CCO)C3)cn2)c1 (centres undefined)	-4.5%[59 µM]	4.2%	22.8%	-19.0%	17.8µM*	10.6%
Cc1ccccc1Nc1nnc(SCC(=O)Nc2ccccc2[N+](=O)[O-])s1	44.7µM*	-21.4%	3.6%	?	?	?
CN(C)C(=S)Nc1ccc(N2CCOCC2)cc1	.	5.4%	-12.2%	-1.1%	-3.7%	47.4%
CCC(C)Sc1nc2c(c(=O)[nH]c(=O)n2C)n1CCc1ccccc1 (centres undefined)	-12.0%[59 µM]	-8.0%	1.9%	8.7%	5.9%	14.8%
Cc1cccc(N2CCN(C(=O)Cn3cnc4sc(C)c(S(=O)(=O)N5CCN(c6ncccn6)CC5)c4c3=O)CC2C)c1 (centres undefined)	-8.1%[59 µM]	.	.	-2.9%	-27.0%	-3.0%
Cc1ccc(NC(=O)N2CCCc3ccccc32)cc1C	.	.	-12.0%	4.2%	7.6%	57.5%
COc1cccc(-n2c(SCC(=O)N3CCc4ccccc43)nc3c([nH]c4ccccc43)c2=O)c1	3.6%[59 µM]	.	.	3.1%	-15.2%	24.4%[57 µM]
Cc1ccc(Nc2cc(C)c(C#N)c3nc4ccccc4n23)c(C)c1	10.6%[59 µM]	.	.	-18.2%	-5.8%	48.0%
CCOC(=O)C1=C(C)NC2=C(C(=O)C(C(=O)OC)C(C)C2)C1c1ccc(OC)c(O)c1 (centres undefined)	16.9%[0.0925 µM]	3.7%	-2.5%	5.4%	38.9%	17.8%
COc1cccc2cc(-c3nc4sc5c(c4c(=O)[nH]3)CCC(C(C)(C)C)C5)c(=O)oc12 (centres undefined)	-18.8%[59 µM]	.	.	-37.5%	-1.6%	19.9%
CCOC(=O)CCSCC(=O)Nc1nnc(C)s1	-8.0%[59 µM]	10.4%	15.2%	-6.7%	-6.3%	34.3%
Cc1ccc2nc(-c3ccc(N4CCOCC4)cc3)c(Nc3ccccc3C)n2c1	12.6µM*	.	.	10µM*	14.1µM*	?
O=C(c1ccc2c(c1)N(Cc1ccc(F)cc1)C(=O)c1ccccc1S2(=O)=O)N1CCC(Cc2ccccc2)CC1	-31.0%[59 µM]	.	.	-24.8%	-16.2%	28.7%
Cc1nc(N2CCOCC2)c2nc(-c3ccccc3)n(C(C)CN(C)C)c2n1 (centres undefined)	.	.	15.4%	.	.	.
CCOC(=O)c1cccc(NC(=O)CCSCCc2ccccn2)c1	-3.7%[59 µM]	.	.	2.0%	-9.0%	-3.8%
CCC(C(=O)NCc1ccccn1)n1c2ccccc2c2nc(=O)cc(C)n21 (centres undefined)	23.6%	.	5.8%	-13.7%	-7.6%	74.9%
CCC(=O)N1CCc2cc(Br)cc(S(=O)(=O)N3CCCC(C(=O)Nc4ccc(OC)cc4OC)C3)c21 (centres undefined)	5.3%[59 µM]	.	.	-4.2%	-20.5%	16.5%
O=C(Nc1ncc(Br)s1)C(Cc1ccccc1)n1cccc1 (centres undefined)	44.7µM*	.	-10.3%	44.7µM*	?	-8.4%
Cc1cc(C)c(OCC(=O)Nc2ccccc2N2CCCCC2)c(C)c1	-31.7%	39.7%	.	22.8%	9.5%	62.2%
SMILES	G9a block	L3MBTL1 inh	Sfp inh	BAZ2B block	JMJD2A Tudor	HP1b binding inh
O=C1S/C(=C\C=C\c2ccco2)C(=O)N1c1ccccc1	39.8µM*	?	?	39.8µM*	10µM*	?
COc1ccc(Nc2nc(NN)nc(Nc3ccc(OC)cc3)n2)cc1	-1.2%	?	14.3%	25.1µM*	44.7µM*	15.3%
Cc1[nH]c(=O)c(C#N)cc1-c1ccncc1	-3.9%[59 µM]	13.7%	13.5%	-5.2%	-15.8%	17.8%
CCC(=O)OCC(=O)C1(OC(=O)CC)C(C)CC2C3C(Cl)CC4=CC(=O)C=C[C@@]4(C)C3C(O)C[C@@]21C (some centres undefined)	-23.2%[2.33 µM]	.	2.1%	.	.	.
Cc1ccc(OCCC(=O)Nc2ccc(S(=O)(=O)Nc3cc(C)nc(C)n3)cc2)cc1	-44.9%	-0.1%	.	-6.9%	-9.7%	28.1%
COc1ccccc1NS(=O)(=O)c1ccc(O)c(NC(=S)NCC2CCCO2)c1 (centres undefined)	.	6.6%	25.1µM*	-9.1%	-13.8%	?
Cc1ccccc1OCC(O)CN1CCN(CCN2C(=O)c3cccc4cccc(c34)C2=O)CC1 (centres undefined)	79.4µM*	-16.8%	12.5%	?	?	-24.4%
O=C(Nc1nnc(-c2ccco2)s1)C1CC1	50.1µM*	-11.0%	-12.3%	?	?	31.4%
O=C(NC(=S)NCc1ccc(F)cc1)c1ccccc1	50.1µM*	-4.4%	?	-13.2%	-9.7%	8.4%
CCc1cc(C(=O)N2CCCC(Nc3ccc(F)c(F)c3)C2)n(C)n1 (centres undefined)	86.3%	.	12.4%	1.1%	0.7%	36.6%
CN1Cc2c(N3CCOCC3)nc3sc(C(=O)c4ccccc4)c(N)c3c2CC1(C)C	50.1µM*	-10.8%	-10.1%	?	44.7µM*	-10.5%
Cc1cc(NS(=O)(=O)c2ccc(NC(=O)COc3c(C)cc(Br)cc3C)cc2)no1	56.2µM*!	.	-7.8%	-34.4%	-11.3%	27.6%
COc1ccccc1-c1coc2cc(OC(=O)/C=C/c3ccccc3)ccc2c1=O	26.4%[59 µM]	6.7%	23.1%	-4.1%	-10.1%	-11.7%
CCOc1ccc(/C=C2\SC(=S)N(CCC(=O)Nc3ccccc3C(=O)O)C2=O)cc1	35.5µM*	.	-3.2%	?	-23.9%	1.8%
NC(=O)CC(NC(=O)c1cccc(Br)c1)c1ccc(N2CCN(c3ccccn3)CC2)c([N+](=O)[O-])c1 (centres undefined)	50.1µM*	-8.8%	2.6%	?	?	-6.4%
CCOC(=O)C(=O)Nc1nc(-c2ccc3c(c2)CCN3C(=O)C2CC2)c(C)s1	50.1µM*	.	-9.3%	?	-18.9%	13.6%
COc1cc(/C=C(\C#N)c2nc3ccccc3o2)ccc1O	.	-29.3%	-27.9%	44.7µM*	?	-8.8%
Cc1nn(C)cc1/C=N/NC(=S)Nc1ccccc1	?	-12.4%	25.1µM*	-34.3%	?	-28.3%
N/C(=N\OCc1ccc([N+](=O)[O-])cc1)c1ccccn1	?	.	-10.9%	-17.5%	-20.3%	21.1%
NC(=O)c1cccc([N+](=O)[O-])c1	-0.4%[0.501 µM]	7.6%	.	-1.9%	-11.7%	28.9%
